PfHsp90 set2: reduces growth (ATP signal) of yeast expressing P. falciparum Hsp90 | S. cerevisiae expressing PfHsp90, BacTiter-Glo ATP, 48 h; yeast lacking PDR1 and PDR3 efflux regulators | inhibition, % at 9.4 µM | 0.32% of 310,000 active;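 active means every replicate shows inhibition above about 80%, whatever the replicate mean, limit read from the data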
tim10-1 inh: growth inhibitors of tim10-1 mutant yeast; S. cerevisiae tim10-1 ts strain growth, BacTiter-Glo, 24 h; 2.2% of 330,000 active; AID 463190; inhibition, % at 20 µM;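 active means inhibition of at least 40%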;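 further: mutant grown at 25 °C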
TIM10 inh: growth inhibitors of TIM10 yeast strain; S. cerevisiae TIM10 strain growth, BacTiter-Glo luminescence, 24 h; inhibition, % at 10 µM; 1.4% of 330,000 active; AID 463195;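 active means inhibition of 40% or more at the single tested concentration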;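 further: wild-type TIM10 isogenic control strain grown at permissive 25 °C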
tim23-1 inh: tim23-1 yeast growth inhibition. S. cerevisiae tim23-1 growth, BacTiter-Glo luminescence, 24 h. inhibition, % at 20 µM. 1.3% of 330,000 active;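 active means growth inhibition of the mutant yeast at or above 50%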;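 further: temperature-sensitive mutant grown at 25 °C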
Rce1 inhib: blocks yeast Ras-converting enzyme | calls only | AID 2563 | 0.27% of 290,000 active | yeast membranes, quenched prenylated peptide cleavage fluorescence;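 active means fall in fluorescence gain of 50% or more versus controls, with final raw signal at or below 3038400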
Target sequence (Q03530 whole entry, looked up): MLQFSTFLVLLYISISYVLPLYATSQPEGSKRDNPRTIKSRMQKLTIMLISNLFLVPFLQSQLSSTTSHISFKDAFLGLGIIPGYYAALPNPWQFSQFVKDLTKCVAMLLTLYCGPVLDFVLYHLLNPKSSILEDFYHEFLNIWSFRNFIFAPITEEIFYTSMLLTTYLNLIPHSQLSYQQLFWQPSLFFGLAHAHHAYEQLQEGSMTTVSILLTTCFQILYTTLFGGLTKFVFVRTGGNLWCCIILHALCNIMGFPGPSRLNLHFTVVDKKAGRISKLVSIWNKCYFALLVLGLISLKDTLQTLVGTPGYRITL
Hits are given with their value; i = inactive; nt = no result shown; + = active, no number; ! = not active in a repeat. This is a sample that favours compounds with a hit; in the whole collection about 3.7% have one here.

SMILES	PfHsp90 set2	tim10-1 inh	TIM10 inh	tim23-1 inh	Rce1 inhib
COc1ccc(CSc2ccc(-c3nc4ccccn4c3NCc3ccccc3)cc2OC)cc1	i	i	i	i	+
Cn1cc(SCC(=O)O)c2ccccc21	nt	i	i	i	i
O=C(NCC1CC1)c1ccc(Nc2nc3ccc(Br)cc3[nH]2)cc1	i	i	i	i	+
CCCCC(=O)NC(c1ccco1)c1cc(Cl)c2cccnc2c1O (configuration not stated)	105	i	i	i	i
C#CCNC(=O)C1=C[C@@H](C2CCCCC2)C[C@@H](OCc2ccc(CO)cc2)O1	nt	i	i	i	+
Oc1cccc2ccc(/C=C/c3ccccc3Cl)nc12	100	i	i	i	i
Cc1ccc(/C=C/C(=O)c2ccccc(=O)c2O)c(C)c1	106	i	i	i	i
Cc1ccc(CSCC(=O)NCc2cccs2)cc1	i	i	i	i	i
O=C(Oc1ccc(N(C(=O)c2ccncc2)S(=O)(=O)c2ccc(F)cc2)cc1)c1ccncc1	i	i	i	i	i
Cc1ccc(S(=O)(=O)N(C(=O)c2ccncc2)c2ccc(OC(=O)c3ccncc3)cc2)cc1	94.9	i	i	i	i
Nc1[nH]nc2nc3ccccc3cc12	i	i	i	i	i
Cc1cc(-c2cc(-c3ccc(Cl)cc3)nc(N)c2C#N)co1	121.9	i	i	i	i
O=C(Oc1ccc2ccccc2c1Br)N1CCCCCC1	i	i	i	i	i
Cc1cc(C)n2cc(CSCC(=O)O)nc2n1	i	i	i	i	+
CCOc1ccc(-n2ccnc(SCC(=O)NC3CCCC3)c2=O)cc1	i	i	i	i	+
Cn1cc(/C=N/n2cnc3sc4c(c3c2=O)CCCC4)c2ccccc21	nt	i	i	i	i
N#CC(/C(=N/S(=O)(=O)c1cccs1)c1ccccc1)c1nc2ccccc2[nH]1 (configuration not stated)	i	i	i	i	+
COc1ccc(-c2nc(SCc3ccccc3)n(C(=O)c3ccco3)n2)cc1	i	i	i	i	i
c1cnc(N2CCN(c3nc4ccccc4n4cnnc34)CC2)nc1	i	i	i	i	i
Nc1cccc2nc3ccccc3cc12	i	i	i	i	+
CCOc1cccc(-c2nn(-c3ccccc3)cc2/C=C(/C#N)C(=O)NCCCn2ccnc2)c1	i	i	i	i	+
Cc1oc(-c2ccc(Cl)cc2)nc1CS(=O)CC(=O)NCc1ccco1 (configuration not stated)	i	i	i	i	+
Oc1ccc(/C=N\Nc2cc(N3CCOCC3)nc(N3CCOCC3)n2)c(O)c1	i	i	i	i	i
COc1ccc(C(=O)/C=C/c2ccc(OC(=O)c3cc(OC)c(OC)c(OC)c3)cc2)cc1	i	i	i	i	i
CCC(COC)NC(=O)CCc1nnc(Cc2cccc(C(F)(F)F)c2)o1 (configuration not stated)	i	i	i	i	+
SMILES	PfHsp90 set2	tim10-1 inh	TIM10 inh	tim23-1 inh	Rce1 inhib
COc1cc(NC(=O)c2ccc(F)cc2)c(OC)cc1NC(=O)CN1CCOCC1	i	i	i	i	i
C[C@@H]1CC=C[C@@H]2[C@H]1C(=O)N(Cc1ccccc1)[C@H]2c1cccc(Br)c1	i	i	i	i	nt
CCn1c2ccccc2c2cc(NC(=O)COC(=O)c3cc(Cl)c(N)cc3OC)ccc21	i	i	i	i	i
CCC1CCc2sc(C(=O)NCC(c3ccccc3OC)N3CCCC3)cc2C1 (configuration not stated)	i	i	i	i	nt
Cn1c(CNc2ccc(Cl)cc2)nnc1SCc1ccccc1	121.0	i	i	i	i
CCC(C)NS(=O)(=O)c1cc2c3c(c1)CCC(=O)N3CCC2 (configuration not stated)	i	i	i	i	i
CCc1ccc(N2CC(C(=O)OCC(=O)NNC(=O)c3ccccc3)CC2=O)cc1 (configuration not stated)	i	i	i	i	i
CC1CCC/C(=C\Nc2ccccc2C(=O)O)C1=O (configuration not stated)	i	i	i	i	+
COc1ccc(OC)c(Cc2nnc(CCC(=O)N3CCN(C4CCCC4)CC3)o2)c1	i	i	i	i	+
CC(C)c1ccc(S(=O)(=O)N2CCCCC2)cc1	i	i	i	i	i
O=C(NCC1CCCCC1)c1cccc([N+](=O)[O-])c1	i	i	i	i	i
CN1CCN(Cc2c(C(=O)N/N=C/c3cccc(Br)c3)nnn2-c2nonc2N)CC1	i	i	i	i	+
CN1C/C(=C/c2ccncc2)C(=O)/C(=C/c2ccncc2)C1	i	i	i	i	nt
O=C(Nc1cccc2ncccc12)c1cccnc1	i	i	i	i	+
CCOc1ccc(-n2c(SCC(=O)Nc3cc(C)on3)nnc2-c2c[nH]c3ccccc23)cc1	i	i	i	i	i
Cc1cc2nsnc2c(S(=O)(=O)N2CCN(C)CC2)c1C	i	i	i	i	i
Cc1nnc(Cl)c2nn(-c3ccccc3)c(C)c12	i	i	i	i	i
CC1=NOC(=O)/C1=C\c1ccc(-c2ccc(Br)cc2)o1	105	nt	nt	nt	i
CCN=C1SC(C(=O)Nc2cccc(OCC)c2)CC(=O)N1CC (configuration not stated)	i	i	i	i	i
CC(=O)Nc1ccc2c(c1)CCC2=O	i	i	i	i	i
O=C1c2ccc([N+](=O)[O-])cc2C(=O)N1c1ccc(Cl)cn1	i	i	i	i	i
CSC(=S)NN=C(C)c1cccc(C)n1	104.5	nt	nt	nt	nt
Cc1oc2c(CN3CCCC3)c(O)ccc2c(=O)c1-c1ccc(Br)cc1	i	i	i	i	+
O=C(Nc1nnc(-c2ccc(F)cc2)o1)c1cc(Cl)sc1Cl	80	i	i	i	i
CCOC(=O)C1=C(C)N=C2c3ccccc3C(=O)C2C1c1ccc(Cl)cc1 (configuration not stated)	i	i	i	i	i
SMILES	PfHsp90 set2	tim10-1 inh	TIM10 inh	tim23-1 inh	Rce1 inhib
CCC(C(=O)N1CCCCCC1)n1nc(C)n2c(cc3occc32)c1=O (configuration not stated)	i	i	i	i	i
Clc1ccc(C2=NN(c3ccccc3)C(c3ccco3)C2)cc1 (configuration not stated)	i	i	i	i	i
CSc1ccc(C(=O)C2CCCN(C(=O)c3cccnc3SC)C2)cc1 (configuration not stated)	i	i	i	i	+
Nc1nonc1-n1nnc(C(=O)N/N=C/c2ccoc2)c1CSc1ccccc1	i	i	i	i	+
Cc1ccc(C)c(/C=C/C(=O)c2ccccc(=O)c2O)c1	103	nt	nt	nt	i
CCCCCCCCCCOC(=O)Cn1c(COc2ccc(OC)cc2)[n+](C)c2ccccc21	108!	i	i	i	i
CC(C)=C[C@@H]1C[C@H](C)[C@H]2CC[C@H](C)c3c(O[C@@H]4O[C@@H](C)[C@@H](O)[C@@H](O)[C@@H]4O)c(O)c(C)c1c32	105	i	i	i	nt

Assay outcomes (PubChem)
